Source: publication PMC7862700, “An all-to-all approach to the identification of sequence-specific readers for epigenetic DNA modifications on cytosine”

Assays:
Assay in all cases: DAPPL (digital affinity profiling via proximity ligation, sequencing); 10 mM Tris-HCl pH 7.5, 50 mM NaCl, 1 mM DTT, 4% glycerol, room temperature, 30 min; GST-TFs on glutathione beads, 16-mer random dsDNA library, 0.1% formaldehyde crosslink after washing; high values mean tight binding
FLI1 = target: T1, FLI1 (Homo sapiens, UniProt Q01543 1-452); conditions: protein: recombinant; tags: N-terminal GST; dsDNA, one strand shown
T1 sequence: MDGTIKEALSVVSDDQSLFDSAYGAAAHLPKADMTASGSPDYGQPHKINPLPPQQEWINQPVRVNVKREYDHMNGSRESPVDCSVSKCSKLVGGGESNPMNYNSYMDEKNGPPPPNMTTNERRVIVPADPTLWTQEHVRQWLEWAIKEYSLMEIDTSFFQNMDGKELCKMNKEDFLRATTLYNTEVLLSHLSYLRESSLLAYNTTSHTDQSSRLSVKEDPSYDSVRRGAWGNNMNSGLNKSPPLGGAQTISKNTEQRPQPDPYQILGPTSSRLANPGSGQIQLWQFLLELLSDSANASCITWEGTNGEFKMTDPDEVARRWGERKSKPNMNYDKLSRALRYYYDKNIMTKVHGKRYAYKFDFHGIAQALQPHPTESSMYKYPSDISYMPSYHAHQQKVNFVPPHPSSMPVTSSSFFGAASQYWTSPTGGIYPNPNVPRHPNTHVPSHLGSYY
In short: (§1)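 After expression in yeast as GST fusions, human transcription factors were bound to glutathione beads, DNA-barcoded and mixed with a tag-only sample. The pools were incubated with 200 nmole of a 16-mer random double-stranded DNA library in Tris/NaCl/DTT/glycerol buffer (30 min, room temperature), washed and crosslinked with 0.1% formaldehyde. Proximity ligation with BsaI/T4 ligase ran for 1 h at 37 °C, before PCR amplification and sequencing on an Illumina NextSeq500. Binding signal is a hexamer's read frequency for a factor divided by its frequency for the tag-only sample.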

ELK1 = target: T2, ELK1 (Homo sapiens, UniProt P19419 1-428); conditions: protein: recombinant; tags: N-terminal GST; dsDNA, one strand shown
T2 sequence: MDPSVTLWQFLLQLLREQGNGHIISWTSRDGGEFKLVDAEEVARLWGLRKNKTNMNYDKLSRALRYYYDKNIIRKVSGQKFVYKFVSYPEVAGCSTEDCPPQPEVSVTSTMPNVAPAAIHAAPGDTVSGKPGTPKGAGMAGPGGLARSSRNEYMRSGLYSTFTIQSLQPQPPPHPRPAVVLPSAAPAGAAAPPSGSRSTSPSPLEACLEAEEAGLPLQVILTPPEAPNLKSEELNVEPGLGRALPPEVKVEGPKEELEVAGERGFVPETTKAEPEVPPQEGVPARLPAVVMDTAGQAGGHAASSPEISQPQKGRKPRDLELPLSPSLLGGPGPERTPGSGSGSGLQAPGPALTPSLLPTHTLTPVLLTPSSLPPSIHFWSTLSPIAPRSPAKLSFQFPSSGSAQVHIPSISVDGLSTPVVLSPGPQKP
In short: as §1

GABPA = target: T3, GABPA (Homo sapiens, UniProt Q06546 1-454); conditions: protein: recombinant; tags: N-terminal GST; dsDNA, one strand shown
T3 sequence: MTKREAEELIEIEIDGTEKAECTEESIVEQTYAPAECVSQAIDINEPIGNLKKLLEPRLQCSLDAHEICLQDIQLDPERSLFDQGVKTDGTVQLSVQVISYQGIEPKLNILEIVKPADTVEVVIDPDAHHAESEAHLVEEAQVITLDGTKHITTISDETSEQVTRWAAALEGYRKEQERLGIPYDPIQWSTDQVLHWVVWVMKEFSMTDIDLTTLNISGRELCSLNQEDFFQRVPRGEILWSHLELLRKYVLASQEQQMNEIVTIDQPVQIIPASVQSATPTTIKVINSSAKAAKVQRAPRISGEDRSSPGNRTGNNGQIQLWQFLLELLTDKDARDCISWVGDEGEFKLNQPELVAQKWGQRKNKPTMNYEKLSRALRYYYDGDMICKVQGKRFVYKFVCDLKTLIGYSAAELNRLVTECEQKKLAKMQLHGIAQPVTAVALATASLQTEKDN
In short: as §1

ERG = target: T4, ERG (Homo sapiens, UniProt P11308 1-479); conditions: protein: recombinant; tags: N-terminal GST; dsDNA, one strand shown
T4 sequence: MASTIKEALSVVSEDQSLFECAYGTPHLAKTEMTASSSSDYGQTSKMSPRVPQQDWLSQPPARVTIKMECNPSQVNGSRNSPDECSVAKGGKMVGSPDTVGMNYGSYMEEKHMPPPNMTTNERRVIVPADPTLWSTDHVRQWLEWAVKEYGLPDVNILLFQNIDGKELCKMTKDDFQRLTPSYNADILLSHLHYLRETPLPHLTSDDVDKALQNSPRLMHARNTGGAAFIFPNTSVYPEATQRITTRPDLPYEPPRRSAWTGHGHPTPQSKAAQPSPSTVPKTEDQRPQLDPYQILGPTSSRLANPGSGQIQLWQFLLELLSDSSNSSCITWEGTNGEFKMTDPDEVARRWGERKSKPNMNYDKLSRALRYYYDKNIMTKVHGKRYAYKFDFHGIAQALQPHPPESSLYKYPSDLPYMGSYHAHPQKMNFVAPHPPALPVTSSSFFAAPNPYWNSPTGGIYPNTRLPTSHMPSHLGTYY
In short: as §1

ELF1 = ELF1 (Homo sapiens, UniProt P32519 1-619); conditions: protein: recombinant; tags: N-terminal GST; dsDNA, one strand shown
Sequence of ELF1 (P32519 whole entry): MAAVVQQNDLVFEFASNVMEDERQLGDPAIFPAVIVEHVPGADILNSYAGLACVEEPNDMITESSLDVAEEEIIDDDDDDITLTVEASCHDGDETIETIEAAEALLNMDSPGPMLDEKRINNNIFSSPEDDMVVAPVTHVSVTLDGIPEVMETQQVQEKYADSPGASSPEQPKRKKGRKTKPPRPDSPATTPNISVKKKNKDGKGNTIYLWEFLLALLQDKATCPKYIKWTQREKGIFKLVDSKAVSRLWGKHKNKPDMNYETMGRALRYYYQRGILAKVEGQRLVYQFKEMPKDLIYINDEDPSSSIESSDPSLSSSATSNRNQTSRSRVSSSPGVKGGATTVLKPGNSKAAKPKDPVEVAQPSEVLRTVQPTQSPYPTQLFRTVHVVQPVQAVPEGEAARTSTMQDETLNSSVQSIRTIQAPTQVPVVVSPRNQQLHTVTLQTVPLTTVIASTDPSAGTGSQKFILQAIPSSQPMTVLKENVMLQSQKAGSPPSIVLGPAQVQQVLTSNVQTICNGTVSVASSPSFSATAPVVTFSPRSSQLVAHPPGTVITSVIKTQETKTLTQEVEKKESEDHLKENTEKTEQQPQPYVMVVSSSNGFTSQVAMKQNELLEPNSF
In short: as §1

EHF = target: T5, EHF (Homo sapiens, UniProt Q9NZC4 1-300); conditions: protein: recombinant; tags: N-terminal GST; dsDNA, one strand shown
T5 sequence: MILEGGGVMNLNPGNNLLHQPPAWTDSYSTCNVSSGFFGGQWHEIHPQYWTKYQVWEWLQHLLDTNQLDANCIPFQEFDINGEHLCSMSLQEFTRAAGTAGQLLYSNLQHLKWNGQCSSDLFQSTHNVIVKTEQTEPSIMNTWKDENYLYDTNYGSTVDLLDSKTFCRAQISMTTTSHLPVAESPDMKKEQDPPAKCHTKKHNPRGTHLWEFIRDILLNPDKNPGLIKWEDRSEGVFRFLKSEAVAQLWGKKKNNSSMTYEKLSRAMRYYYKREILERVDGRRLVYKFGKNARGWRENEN
In short: as §1

SPI1 = SPI1 (Homo sapiens, UniProt P17947 1-270); conditions: protein: recombinant; tags: N-terminal GST; dsDNA, one strand shown
In short: as §1

SPIB = SPIB (Homo sapiens, UniProt Q01892 1-262); conditions: protein: recombinant; tags: N-terminal GST; dsDNA, one strand shown
Sequence of SPIB (Q01892 whole entry): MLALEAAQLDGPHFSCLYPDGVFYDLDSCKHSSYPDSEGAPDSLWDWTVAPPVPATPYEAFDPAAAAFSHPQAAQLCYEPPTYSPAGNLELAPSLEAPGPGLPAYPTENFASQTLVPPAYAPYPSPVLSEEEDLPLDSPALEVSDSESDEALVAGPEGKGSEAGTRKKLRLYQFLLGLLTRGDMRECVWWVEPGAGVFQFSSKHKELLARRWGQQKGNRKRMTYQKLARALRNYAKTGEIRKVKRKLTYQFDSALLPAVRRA
In short: as §1

ELK3 = target: T6, ELK3 (Homo sapiens, UniProt P41970 1-407); conditions: protein: recombinant; tags: N-terminal GST; dsDNA, one strand shown
T6 sequence: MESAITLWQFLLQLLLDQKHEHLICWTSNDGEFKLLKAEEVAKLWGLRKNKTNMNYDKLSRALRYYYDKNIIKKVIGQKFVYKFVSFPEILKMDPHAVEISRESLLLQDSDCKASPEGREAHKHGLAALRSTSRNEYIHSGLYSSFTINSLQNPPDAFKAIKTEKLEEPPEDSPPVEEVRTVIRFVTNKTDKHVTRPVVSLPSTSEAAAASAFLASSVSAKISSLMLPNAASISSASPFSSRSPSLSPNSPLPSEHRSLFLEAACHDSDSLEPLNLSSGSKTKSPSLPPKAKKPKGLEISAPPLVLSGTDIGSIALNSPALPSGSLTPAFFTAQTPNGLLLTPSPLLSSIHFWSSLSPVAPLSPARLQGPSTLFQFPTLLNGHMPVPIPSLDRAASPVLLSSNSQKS
In short: as §1

FEV = target: T7, FEV (Homo sapiens, UniProt Q99581 1-238); conditions: protein: recombinant; tags: N-terminal GST; dsDNA, one strand shown
T7 sequence: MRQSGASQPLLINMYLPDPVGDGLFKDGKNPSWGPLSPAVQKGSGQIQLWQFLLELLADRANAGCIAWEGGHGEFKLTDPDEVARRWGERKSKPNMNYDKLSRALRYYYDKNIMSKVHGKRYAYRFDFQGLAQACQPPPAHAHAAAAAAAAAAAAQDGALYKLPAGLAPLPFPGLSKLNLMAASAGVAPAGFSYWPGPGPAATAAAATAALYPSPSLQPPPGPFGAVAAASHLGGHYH
In short: as §1

ETV5 = ETV5 (Homo sapiens, UniProt P41161 1-510); conditions: protein: recombinant; tags: N-terminal GST; dsDNA, one strand shown
Sequence of ETV5 (P41161 whole entry): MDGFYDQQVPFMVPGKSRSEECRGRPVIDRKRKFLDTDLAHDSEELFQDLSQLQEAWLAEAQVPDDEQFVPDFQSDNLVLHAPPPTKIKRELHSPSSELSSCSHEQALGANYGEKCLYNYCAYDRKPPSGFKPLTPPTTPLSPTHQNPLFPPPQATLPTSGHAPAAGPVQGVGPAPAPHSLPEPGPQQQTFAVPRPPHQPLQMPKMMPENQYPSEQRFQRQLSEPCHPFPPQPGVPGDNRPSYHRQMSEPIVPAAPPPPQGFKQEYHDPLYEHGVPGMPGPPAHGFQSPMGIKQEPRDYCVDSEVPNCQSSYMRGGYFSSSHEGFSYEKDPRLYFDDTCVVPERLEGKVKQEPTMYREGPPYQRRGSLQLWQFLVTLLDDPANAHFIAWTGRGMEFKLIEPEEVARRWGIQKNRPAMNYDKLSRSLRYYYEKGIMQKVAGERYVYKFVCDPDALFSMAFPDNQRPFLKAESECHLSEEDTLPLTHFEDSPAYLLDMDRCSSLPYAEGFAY
In short: as §1

HSF1 = HSF1 (Homo sapiens, UniProt Q00613 1-529); conditions: protein: recombinant; tags: N-terminal GST; chain copies: 3; dsDNA, one strand shown
Sequence of HSF1 (Q00613 whole entry): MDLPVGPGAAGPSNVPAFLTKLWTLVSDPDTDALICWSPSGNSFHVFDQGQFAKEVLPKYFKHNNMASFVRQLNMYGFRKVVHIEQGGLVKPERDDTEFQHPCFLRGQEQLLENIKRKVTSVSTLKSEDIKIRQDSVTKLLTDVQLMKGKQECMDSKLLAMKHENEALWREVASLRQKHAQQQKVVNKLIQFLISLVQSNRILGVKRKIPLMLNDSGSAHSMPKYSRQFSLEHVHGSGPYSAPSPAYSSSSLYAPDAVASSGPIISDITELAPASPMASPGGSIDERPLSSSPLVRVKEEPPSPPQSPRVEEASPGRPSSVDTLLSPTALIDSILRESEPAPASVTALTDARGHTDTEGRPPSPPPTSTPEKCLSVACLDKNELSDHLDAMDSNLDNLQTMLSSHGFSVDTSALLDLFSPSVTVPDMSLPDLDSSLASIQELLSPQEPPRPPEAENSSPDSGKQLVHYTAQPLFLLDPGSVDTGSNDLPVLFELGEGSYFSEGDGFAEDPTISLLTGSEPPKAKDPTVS
In short: as §1

SPIC = target: T8, SPIC (Homo sapiens, UniProt Q8N5J4 1-248); conditions: protein: recombinant; tags: N-terminal GST; dsDNA, one strand shown
T8 sequence: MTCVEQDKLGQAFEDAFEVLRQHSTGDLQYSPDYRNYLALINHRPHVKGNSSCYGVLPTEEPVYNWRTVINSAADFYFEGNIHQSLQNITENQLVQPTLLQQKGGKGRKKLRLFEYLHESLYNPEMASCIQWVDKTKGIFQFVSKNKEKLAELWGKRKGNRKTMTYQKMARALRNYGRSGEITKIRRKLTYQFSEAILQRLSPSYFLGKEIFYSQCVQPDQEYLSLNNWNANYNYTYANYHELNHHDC
In short: as §1

ELF4 = ELF4 (Homo sapiens, UniProt Q99607 1-663); conditions: protein: recombinant; tags: N-terminal GST; dsDNA, one strand shown
Sequence of ELF4 (Q99607 whole entry): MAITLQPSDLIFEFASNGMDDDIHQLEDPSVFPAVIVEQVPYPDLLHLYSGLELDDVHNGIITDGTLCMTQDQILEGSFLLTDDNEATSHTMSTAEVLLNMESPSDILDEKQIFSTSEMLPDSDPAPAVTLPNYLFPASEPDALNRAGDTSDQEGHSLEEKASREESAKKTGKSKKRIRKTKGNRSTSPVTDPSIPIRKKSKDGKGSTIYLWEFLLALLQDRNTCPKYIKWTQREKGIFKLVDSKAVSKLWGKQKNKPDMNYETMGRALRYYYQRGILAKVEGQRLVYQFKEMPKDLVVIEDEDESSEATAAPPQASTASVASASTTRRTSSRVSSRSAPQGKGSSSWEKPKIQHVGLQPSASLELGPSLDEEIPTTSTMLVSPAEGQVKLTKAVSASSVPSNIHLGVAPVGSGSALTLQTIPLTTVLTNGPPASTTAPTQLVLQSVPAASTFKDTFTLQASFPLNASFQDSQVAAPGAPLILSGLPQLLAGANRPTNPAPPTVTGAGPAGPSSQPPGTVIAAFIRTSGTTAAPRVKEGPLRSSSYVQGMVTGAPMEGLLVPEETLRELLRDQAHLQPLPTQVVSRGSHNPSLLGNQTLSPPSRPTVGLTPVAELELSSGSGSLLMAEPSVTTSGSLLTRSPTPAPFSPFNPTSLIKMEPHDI
In short: as §1

ELK4 = target: T9, ELK4 (Homo sapiens, UniProt P28324-2 1-405); conditions: protein: recombinant; tags: N-terminal GST; dsDNA, one strand shown
T9 sequence: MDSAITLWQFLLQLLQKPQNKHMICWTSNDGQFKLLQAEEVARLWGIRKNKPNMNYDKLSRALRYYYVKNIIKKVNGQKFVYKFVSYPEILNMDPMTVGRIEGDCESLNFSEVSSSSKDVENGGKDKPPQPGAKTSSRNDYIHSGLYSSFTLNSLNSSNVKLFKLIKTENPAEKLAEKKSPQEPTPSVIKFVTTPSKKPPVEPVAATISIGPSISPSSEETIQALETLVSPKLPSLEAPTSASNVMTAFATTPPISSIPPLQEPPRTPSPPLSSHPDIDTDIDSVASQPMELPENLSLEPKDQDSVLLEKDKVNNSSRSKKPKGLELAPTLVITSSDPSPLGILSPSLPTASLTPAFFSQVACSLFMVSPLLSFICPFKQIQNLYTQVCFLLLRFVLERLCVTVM
In short: as §1

ETV2 = target: T10, ETV2 (Homo sapiens, UniProt O00321 1-342); conditions: protein: recombinant; tags: N-terminal GST; dsDNA, one strand shown
T10 sequence: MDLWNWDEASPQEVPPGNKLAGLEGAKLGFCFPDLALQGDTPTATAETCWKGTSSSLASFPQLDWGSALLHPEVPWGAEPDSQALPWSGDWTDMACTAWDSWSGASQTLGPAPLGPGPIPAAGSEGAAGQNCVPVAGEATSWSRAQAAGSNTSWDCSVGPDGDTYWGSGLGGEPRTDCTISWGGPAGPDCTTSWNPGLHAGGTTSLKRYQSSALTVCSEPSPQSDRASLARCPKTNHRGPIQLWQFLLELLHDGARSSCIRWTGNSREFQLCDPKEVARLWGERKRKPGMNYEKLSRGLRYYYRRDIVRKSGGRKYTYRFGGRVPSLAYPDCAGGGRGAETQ
In short: as §1

ELF3 = target: T11, ELF3 (Homo sapiens, UniProt P78545 1-371); conditions: protein: recombinant; tags: N-terminal GST; dsDNA, one strand shown
T11 sequence: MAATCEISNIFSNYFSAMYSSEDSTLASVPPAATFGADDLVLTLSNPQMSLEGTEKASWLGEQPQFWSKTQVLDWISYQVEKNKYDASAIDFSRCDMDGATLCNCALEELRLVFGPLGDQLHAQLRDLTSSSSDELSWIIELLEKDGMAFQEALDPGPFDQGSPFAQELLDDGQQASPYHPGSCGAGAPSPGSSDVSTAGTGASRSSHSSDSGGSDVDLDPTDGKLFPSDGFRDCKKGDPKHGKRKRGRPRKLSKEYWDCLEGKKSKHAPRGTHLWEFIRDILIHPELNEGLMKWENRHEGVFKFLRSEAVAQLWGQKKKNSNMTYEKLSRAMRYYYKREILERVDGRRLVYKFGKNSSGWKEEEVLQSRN
In short: as §1

CRX = CRX (Homo sapiens, UniProt O43186 1-299); conditions: protein: recombinant; tags: N-terminal GST; dsDNA, one strand shown
Sequence of CRX (O43186 whole entry): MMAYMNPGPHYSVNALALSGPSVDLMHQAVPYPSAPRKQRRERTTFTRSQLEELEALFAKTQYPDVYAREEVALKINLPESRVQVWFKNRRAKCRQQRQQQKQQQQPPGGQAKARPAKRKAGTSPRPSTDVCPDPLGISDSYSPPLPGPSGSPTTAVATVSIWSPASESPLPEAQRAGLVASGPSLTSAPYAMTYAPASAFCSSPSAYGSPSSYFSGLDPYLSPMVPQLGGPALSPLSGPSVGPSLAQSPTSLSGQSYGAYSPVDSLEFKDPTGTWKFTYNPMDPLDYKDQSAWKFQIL
In short: as §1

ETV1 = ETV1 (Homo sapiens, UniProt P50549 1-477); conditions: protein: recombinant; tags: N-terminal GST; dsDNA, one strand shown
Sequence of ETV1 (P50549 whole entry): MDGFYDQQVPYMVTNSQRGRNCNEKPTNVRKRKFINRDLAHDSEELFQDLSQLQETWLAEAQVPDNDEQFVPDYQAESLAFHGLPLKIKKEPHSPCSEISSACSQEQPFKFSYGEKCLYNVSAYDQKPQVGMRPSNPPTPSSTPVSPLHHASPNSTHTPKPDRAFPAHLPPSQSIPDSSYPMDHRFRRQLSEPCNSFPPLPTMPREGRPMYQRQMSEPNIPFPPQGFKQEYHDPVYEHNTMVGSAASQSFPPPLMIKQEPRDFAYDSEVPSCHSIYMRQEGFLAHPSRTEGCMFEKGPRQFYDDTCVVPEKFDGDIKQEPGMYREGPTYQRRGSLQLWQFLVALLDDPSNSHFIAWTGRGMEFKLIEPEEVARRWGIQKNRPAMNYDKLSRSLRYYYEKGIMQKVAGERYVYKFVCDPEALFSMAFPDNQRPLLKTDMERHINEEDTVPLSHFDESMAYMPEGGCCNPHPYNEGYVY
In short: as §1

TATAAT
binding signal (FLI1): 1.14 fold enrichment (6-mer frequency, TF over GST control)
binding signal (ELK1): 1.24 fold enrichment (6-mer frequency, TF over GST control)
binding signal (GABPA): 1.12 fold enrichment (6-mer frequency, TF over GST control)
binding signal (ERG): 1.07 fold enrichment (6-mer frequency, TF over GST control)
binding signal (ELF1): 1.18 fold enrichment (6-mer frequency, TF over GST control)
binding signal (EHF): 1.18 fold enrichment (6-mer frequency, TF over GST control)
binding signal (SPI1): 1.15 fold enrichment (6-mer frequency, TF over GST control)
binding signal (SPIB): 1.15 fold enrichment (6-mer frequency, TF over GST control)
binding signal (ELK3): 1.22 fold enrichment (6-mer frequency, TF over GST control)
binding signal (FEV): 1.16 fold enrichment (6-mer frequency, TF over GST control)
binding signal (ETV5): 1.17 fold enrichment (6-mer frequency, TF over GST control)
binding signal (HSF1): 1.82 fold enrichment (6-mer frequency, TF over GST control)
binding signal (SPIC): 1.1 fold enrichment (6-mer frequency, TF over GST control)
binding signal (ELF4): 1.13 fold enrichment (6-mer frequency, TF over GST control)
binding signal (ELK4): 1.25 fold enrichment (6-mer frequency, TF over GST control)
binding signal (ETV2): 1.3 fold enrichment (6-mer frequency, TF over GST control)
binding signal (ELF3): 1.27 fold enrichment (6-mer frequency, TF over GST control)
binding signal (CRX): 2.69 fold enrichment (6-mer frequency, TF over GST control)
binding signal (ETV1): 1.15 fold enrichment (6-mer frequency, TF over GST control)
